Results filed as inconclusive are left out. The source made the active and inactive calls. Rule for the calls, unless noted: active = hit-call score of the fitted dose curve at least 0.9, where 1 is the maximum; inactive = score below 0.9.

Experiment [1] in a line: ACEA_ER_80hr: ACEA Biosciences xCELLigence Real-Time Cell Analysis on Estrogen Receptor Agonism for Proliferation (AID 2282667; active = hit-call score of the fitted dose curve at least 0.9, where 1 is the maximum). The conditions noted are these: T47D proliferation, impedance (xCELLigence), 80 h. An outline of the steps: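 Impedance readout (RT-CES) of T47D proliferation at 80 h post-dose; gain of signal vs DMSO baseline. Compounds: 8 conc, 1:4 serial, top 100 uM final, ≤0.5% DMSO; biological duplicate.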

Experiment [2] in a line: ATG_CRE_CIS: Attagene CIS-FACTORIAL HepG2 Assay for human cAMP Responsive Element (CRE) binding protein 3 (AID 2282926). The settings on record: HepG2 CRE cis-reporter, Attagene multiplexed mRNA; actives raise or lower the signal. An outline of the steps: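 Endogenous CRE-binding activity in HepG2 is reported through a cis-regulated transfected reporter. Following a day of exposure, mRNA levels are determined by reverse transcription PCR and fluorescent fragment analysis; fits run in both directions versus DMSO.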

Experiment [3] concerns the target CCAAT/enhancer-binding protein beta (Homo sapiens) (UniProt P17676). Put plainly: ATG_C_EBP_CIS: Attagene CIS-FACTORIAL HepG2 Assay for human CCAAT/Enhancer Binding Protein (C/EBP) beta (AID 2282927). The settings on record: HepG2 Attagene cis-factorial transcription factor reporter; actives raise or lower the signal. In outline:
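HepG2 transiently transfected with multiplexed reporter units under cis-regulatory promoters reporting endogenous C/EBPb activity. After 24 h exposure, reporter mRNA assayed by RT-PCR, fluorescent labelling, HpaI digestion and capillary electrophoresis; bidirectional fitting versus DMSO.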

A short description of experiment [4]: ATG_CMV_CIS: Attagene CIS-FACTORIAL HepG2 Assay for human CMV (Internal Marker) (AID 2282928).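 Note: endpoint acts as a background internal control marker rather than a target.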 The conditions noted are these: HepG2 CMV promoter reporter, transcription factor profiling; actives raise or lower the signal. In outline: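 HepG2 cells transiently transfected with multiple cis-regulated reporter units; 24 h compound exposure. Reporter mRNA quantified by RT-PCR, 6-FAM primer-extension labeling, HpaI digestion and capillary electrophoresis; bidirectional fitting against DMSO baseline.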

Experiment [5] is described as follows: ATG_DR4_LXR_CIS: Attagene CIS-FACTORIAL HepG2 Assay for human Liver X Receptor (LXR), DR4 submotif (AID 2282929). The settings on record: HepG2 Attagene DR4 cis-reporter, mRNA transcription; actives raise or lower the signal. In outline:
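Measures endogenous transcription factor activity via a DR4-driven reporter transcript in human HepG2 cells. Compounds incubated 24 h; mRNA quantified by RT-PCR and capillary electrophoresis, analysed as gain or loss of signal versus DMSO.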

Experiment [6] deals with Aryl hydrocarbon receptor (Homo sapiens) (UniProt P35869). Put plainly: ATG_Ahr_CIS: Attagene CIS-FACTORIAL HepG2 Assay for human Aryl Hydrocarbon Receptor (Ahr) (AID 2282930). The settings on record: HepG2 AhR cis-factorial reporter transcription; actives raise or lower the signal. An outline of the steps: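 HepG2 cells transiently transfected with cis-element-driven multiplexed reporter units; endogenous AhR activity read as reporter mRNA 24 h after dosing, via RT-PCR, 6-FAM labelling, HpaI digestion and capillary electrophoresis. Bidirectional fit relative to DMSO.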

The nature of experiment [7]: ATG_AP_1_CIS: Attagene CIS-FACTORIAL HepG2 Assay for human Activator Protein 1 (AP-1) (AID 2282931). The conditions noted are these: HepG2 Attagene cis-factorial AP-1 reporter mRNA; actives raise or lower the signal. An outline of the steps:
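Bidirectional concentration-response fitting against DMSO controls. Underlying signal: reporter mRNA from cis-promoter constructs in transiently transfected HepG2, measured after 24 h by RT-PCR and capillary electrophoresis.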

The nature of experiment [8]: ATG_AP_2_CIS: Attagene CIS-FACTORIAL HepG2 Assay for human Activator Protein 2 (AP-2) (AID 2282932). The settings on record: HepG2 AP-2 cis-reporter, Attagene transcription factor profiling; actives raise or lower the signal. In outline: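 Multiplexed mRNA reporter assay in HepG2: cis-regulated units report endogenous factor activity after 24 h treatment. Fluorescence from capillary electrophoresis of RT-PCR products gives the signal, with DMSO as baseline.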

The nature of experiment [9]: ATG_BRE_CIS: Attagene CIS-FACTORIAL HepG2 Assay for human Bone Morphogenetic Protein (BMP) Response Element (BRE) (AID 2282933). The conditions noted are these: HepG2 BMP response element reporter, Attagene transcription factor profiling; actives raise or lower the signal. In outline:
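A HepG2 multiplex reporter system measured inducible reporter mRNA 24 h post-dosing. Detection: RT-PCR, 6-FAM primer extension, HpaI digestion, capillary electrophoresis. Activity fitted bidirectionally relative to DMSO.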

The target of experiment [10] is Retinoic acid receptor alpha (Homo sapiens) (UniProt P10276). Put plainly: ATG_DR5_RAR_CIS: Attagene CIS-FACTORIAL HepG2 Assay for human Retinoic Acid Receptor Alpha (RARE), DR5 submotif (AID 2282934). The conditions noted are these: HepG2 Attagene cis-factorial RARE DR5 reporter, mRNA; actives raise or lower the signal. An outline of the steps: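 HepG2 cells transiently transfected with multiplexed reporter units; DR5 cis-element drives reporter through endogenous transcription factors. After 24 h dosing, reporter mRNA quantified by RT-PCR, fluorescent labeling, HpaI digestion and capillary electrophoresis; bidirectional fitting versus DMSO.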
Retinoic acid receptor alpha (Homo sapiens), sequence (P10276 whole entry, looked up): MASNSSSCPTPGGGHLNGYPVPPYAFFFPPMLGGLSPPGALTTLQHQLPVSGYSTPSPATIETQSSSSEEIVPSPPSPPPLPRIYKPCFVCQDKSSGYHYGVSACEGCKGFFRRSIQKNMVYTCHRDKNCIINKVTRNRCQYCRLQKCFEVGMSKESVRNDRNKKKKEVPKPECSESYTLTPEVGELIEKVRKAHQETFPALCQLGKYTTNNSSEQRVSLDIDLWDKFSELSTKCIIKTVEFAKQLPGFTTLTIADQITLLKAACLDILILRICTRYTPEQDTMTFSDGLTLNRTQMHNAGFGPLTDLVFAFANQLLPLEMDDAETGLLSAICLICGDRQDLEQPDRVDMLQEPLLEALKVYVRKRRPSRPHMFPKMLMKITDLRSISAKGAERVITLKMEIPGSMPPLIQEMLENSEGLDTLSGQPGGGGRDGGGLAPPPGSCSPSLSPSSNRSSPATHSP

Aryl hydrocarbon receptor (Homo sapiens), sequence (P35869 whole entry, looked up): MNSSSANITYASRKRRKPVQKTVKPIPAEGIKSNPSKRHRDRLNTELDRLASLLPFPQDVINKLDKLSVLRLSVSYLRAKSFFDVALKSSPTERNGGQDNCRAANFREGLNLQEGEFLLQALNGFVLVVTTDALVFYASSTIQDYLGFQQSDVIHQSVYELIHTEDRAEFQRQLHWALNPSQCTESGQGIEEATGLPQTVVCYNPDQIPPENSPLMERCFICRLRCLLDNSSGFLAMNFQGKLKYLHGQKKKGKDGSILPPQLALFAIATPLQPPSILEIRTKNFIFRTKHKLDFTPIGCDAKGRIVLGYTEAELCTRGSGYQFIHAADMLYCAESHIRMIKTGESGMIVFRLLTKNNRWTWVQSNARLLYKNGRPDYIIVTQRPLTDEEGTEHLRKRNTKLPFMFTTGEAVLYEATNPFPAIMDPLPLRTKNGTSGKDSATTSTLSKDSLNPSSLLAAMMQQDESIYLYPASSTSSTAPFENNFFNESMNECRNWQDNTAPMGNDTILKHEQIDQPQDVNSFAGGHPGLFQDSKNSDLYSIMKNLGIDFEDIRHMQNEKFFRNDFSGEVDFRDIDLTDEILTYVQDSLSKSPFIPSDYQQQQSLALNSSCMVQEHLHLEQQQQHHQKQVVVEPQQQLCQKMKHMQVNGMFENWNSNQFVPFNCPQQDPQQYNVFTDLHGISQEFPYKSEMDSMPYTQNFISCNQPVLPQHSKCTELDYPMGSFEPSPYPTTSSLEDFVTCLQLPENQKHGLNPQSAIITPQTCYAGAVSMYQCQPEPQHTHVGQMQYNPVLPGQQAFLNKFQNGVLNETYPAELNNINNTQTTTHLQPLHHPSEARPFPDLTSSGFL
CCAAT/enhancer-binding protein beta (Homo sapiens), sequence (P17676 whole entry, looked up): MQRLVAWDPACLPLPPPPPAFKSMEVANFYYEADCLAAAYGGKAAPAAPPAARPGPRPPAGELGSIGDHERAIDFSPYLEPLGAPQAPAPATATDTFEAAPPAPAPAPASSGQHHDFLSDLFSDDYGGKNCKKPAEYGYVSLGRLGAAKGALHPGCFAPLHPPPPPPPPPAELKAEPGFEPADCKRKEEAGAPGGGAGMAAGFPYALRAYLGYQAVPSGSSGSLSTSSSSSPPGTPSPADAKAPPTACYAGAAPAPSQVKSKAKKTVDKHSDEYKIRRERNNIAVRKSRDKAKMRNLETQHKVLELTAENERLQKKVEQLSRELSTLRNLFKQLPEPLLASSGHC

For the molecule `CS(C)(=O)=O`, the outcome in experiment [1], in experiment [2], in experiment [3], in [4], in experiment [5] and in [6] was inactive. For the same molecule, the molecule was called inactive in [7], in [8], in [9] and in experiment [10].

Take `O=C(O)C(F)(F)C(F)(F)OC(F)(F)F`: the result in [1], in [2], in [3], in experiment [4], in experiment [5] and in experiment [6] was inactive. Moreover, the call in experiment [7], in experiment [8], in experiment [9] and in experiment [10] was inactive.

Turning to `OCC(F)(F)C(F)(F)C(F)(F)C(F)F`, the call in experiment [1], in experiment [2], in experiment [3], in experiment [4], in experiment [5] and in experiment [6] was inactive. Moreover, the molecule was called inactive in experiment [7], in experiment [8], in experiment [9] and in experiment [10].

Regarding `FC(F)(F)C(F)(F)C(F)(F)C(F)(F)C(F)(F)CCI`, the molecule was classed as inactive in experiment [1], in experiment [2], in [3], in experiment [5], in experiment [8] and in experiment [9]. Also, the result in experiment [10] was inactive. In addition, the values for the concentration at half-maximal activity (AC50) in [4], in experiment [6] and in experiment [7] were 97.7 µM (active), 32.1 µM (active) and 59.9 µM (active), respectively.

As to `CCCCOCCOCCOC(=O)CCCCC(=O)OCCOCCOCCCC`, the call in [1], in experiment [2], in experiment [3], in experiment [4], in experiment [5] and in [6] was inactive. The result in experiment [7], in experiment [8], in experiment [9] and in experiment [10] was inactive.

Turning to `O=C(C=Cc1ccccc1)OCC=Cc1ccccc1`, the molecule was classed as inactive in [1], in experiment [2], in experiment [3], in experiment [4], in experiment [6] and in experiment [7]. Also, the result in [8], in [9] and in [10] was inactive. The AC50 in experiment [5] is 24.3 µM (active).

For `FC1CC(F)(F)C(F)(F)C1(F)F` (configuration not stated), the molecule was called inactive in experiment [1], in experiment [2], in experiment [3], in [4], in experiment [5] and in experiment [6]. Also, the molecule was called inactive in experiment [7], in experiment [8], in experiment [9] and in [10].

As for `CC(Cc1ccc(O)c(O)c1)C(C)Cc1ccc(O)c(O)c1` (configuration not stated), the molecule was classed as inactive in [1], in experiment [3], in experiment [4], in [5], in experiment [6] and in experiment [8]. In addition, the molecule was called inactive in experiment [9] and in experiment [10]. Moreover, the AC50 in [2] was 22.9 µM (active).

On to `O=C(Cl)C(F)(F)C(F)(F)C(F)(F)C(F)(F)C(F)(F)C(F)(F)C(F)(F)C(F)(F)F`, for which the outcome in experiment [1], in experiment [2], in [3], in experiment [4], in experiment [6] and in [8] was inactive. The result in experiment [9] and in experiment [10] was inactive. The AC50 in experiment [5] was 13 µM (active); in [7] it was 16.1 µM (active).

On to `FC(F)(I)C(F)(F)C(F)(F)C(F)(F)I`, for which, in [1], the concentration at half-maximal activity (AC50) is 312 nM (active). Besides, the molecule was called inactive in experiment [2], in experiment [3], in experiment [4], in experiment [5], in experiment [6] and in experiment [7]. Besides, the outcome in [8], in experiment [9] and in experiment [10] was inactive.

Consider `CC(C)c1ccccc1N`, for which the result in experiment [1], in [2], in experiment [3], in [4], in experiment [5] and in experiment [6] was inactive. Also, the molecule was classed as inactive in experiment [7], in [8], in [9] and in experiment [10].

In the case of `CCCCCCOC(=O)c1ccccc1O`, the molecule was classed as inactive in experiment [1], in experiment [2], in experiment [3], in experiment [4], in [5] and in [6]. The call in experiment [7], in experiment [8], in experiment [9] and in [10] was inactive.

For the molecule `FC(F)(F)C(F)(F)C(F)(F)N(C(F)(F)C(F)(F)C(F)(F)F)C(F)(F)C(F)(F)C(F)(F)F`, the molecule was called inactive in experiment [1], in experiment [2], in experiment [3], in experiment [4], in experiment [5] and in experiment [6]. For the same molecule, the result in experiment [8], in experiment [9] and in experiment [10] was inactive.

As to `CCN(CC)c1ccc2c(C)cc(=O)oc2c1`, the outcome in experiment [1], in experiment [3], in experiment [5], in [6], in experiment [7] and in experiment [8] was inactive. Also, in experiment [10], the outcome was inactive. Also, the values for the AC50 in experiment [2], in experiment [4] and in experiment [9] were 30.7 µM (active), 26.5 µM (active) and 143 µM (active), respectively.

Regarding `O=C(CC(=O)C(F)(F)C(F)(F)F)C(F)(F)F`, the molecule was classed as inactive in experiment [1], in experiment [2], in experiment [3], in experiment [4], in [5] and in [6]. The call in experiment [8], in [9] and in experiment [10] was inactive.

Usually AC50 stands for the midpoint of the concentration-response curve, whichever way the signal moves.

The values are drawn from PubChem BioAssay (EPA / NIEHS).
